Results published in PubChem BioAssay AID1346428 (National Center for Advancing Translational Sciences (NCATS), 2018).
The campaign covered roughly 48,000 compounds. About 1,200 (2.5%) were called active. Inconclusive results (about 2%) are left out. The full list was thinned out, with actives kept by preference. Unmarked numbers belong to inactive results.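 The calls were made as follows: active = activation of at least 60% and not above a set upper limit (about 1 call in 100 departs from these limits); inconclusive = activation of 40% to 60%, or above that upper limit; inactive = activation under 40%.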
Also: 0% is about no effect.

The compounds below were run against Probable G-protein coupled receptor 32 (Homo sapiens) (UniProt O75388) (assay: qHTS for Agonists of Human Resolvin D1 Receptor DRV1). Details: CHO-K1 GPR32 beta-arrestin PathHunter luminescence, 90 min; at 76.9 µM; stronger effect = higher value; zero percent set by DMSO-only wells.
Sequence of Probable G-protein coupled receptor 32 (Homo sapiens) (O75388 whole entry, looked up, the tested form may be a part): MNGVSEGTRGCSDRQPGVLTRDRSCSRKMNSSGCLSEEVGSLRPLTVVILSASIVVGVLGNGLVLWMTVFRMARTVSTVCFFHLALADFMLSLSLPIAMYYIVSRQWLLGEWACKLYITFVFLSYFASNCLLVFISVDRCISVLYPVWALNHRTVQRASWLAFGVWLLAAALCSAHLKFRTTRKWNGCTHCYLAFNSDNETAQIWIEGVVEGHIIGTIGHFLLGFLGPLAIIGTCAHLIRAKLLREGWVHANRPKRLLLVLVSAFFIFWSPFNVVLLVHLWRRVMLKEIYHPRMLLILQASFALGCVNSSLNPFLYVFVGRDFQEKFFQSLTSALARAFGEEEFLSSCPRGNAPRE
Outline: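 Agonism was scored as beta-arrestin recruitment to ProLink-fused GPR32 in stably transfected CHO-K1 cells, giving a chemiluminescent beta-Gal signal; compounds were incubated 90 min at 37 °C.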
In the case of `Cc1ccccc1OCC(=O)Nc1nnc(S(=O)(=O)N2CCCC2)s1`, the activation is reported as 5.36%. Work on `Cc1c(C)n(Cc2ccc(Cl)cc2)c2ccc(C(=O)N3CCN(c4ccccc4F)CC3)cc12` yielded an activation of -26.9%. Compound `CCCCC12CN3CC(C)(CN(C1)C3c1ccc(O)c(OC)c1)C2=O` (stereo not given) has an activation of -20.2%. `CC1=C(c2ccc(Cl)cc2)S(=O)(=O)N=C1N1CCN(c2cc(C)ccc2C)CC1` was tested, and the activation was -14.2%. `CC(=O)Nc1ccc(NC(=O)C2CCCN(S(=O)(=O)c3ccc4c(c3)CCCC(=O)N4)C2)cc1` (stereo not given) gave an activation of 16.8%. `CCN(CCCNC(=O)Cn1ncc2c3ccccc3n(C)c2c1=O)Cc1ccccc1` gave an activation of -3.31%. `Cc1ccc(OCC(=O)Nc2ccc(OCc3cc(=O)n4c(C)csc4n3)cc2)cc1C` showed an activation of -16.1%. In the case of `Cc1ccc(C)c(N2CCN(C(=O)Cn3nc(C)c4sc5ccccc5c4c3=O)CC2)c1`, the activation is reported as -8.71%. `COc1cccc(NC(=O)c2csnn2)c1` was tested, and the activation was 10.9%. Work on `CC(C)NC(=O)c1nn(-c2ccccc2F)nc1CO` yielded an activation of -8.71%. `COc1ccc(CCC(=O)NCCc2csc(-c3ccc(Cl)cc3)n2)cc1` was tested, and the activation was 65.3% (active). For `CCc1ccccc1NC(=O)N1CCC2(CC1)Oc1ccccc1C(=O)N2Cc1ccccc1F`, the activation was -16.7%. Work on `CCOC(=O)c1ccc(NC(=O)c2nc(SCc3ccc(F)cc3)ncc2Cl)cc1` yielded an activation of -27.7%. `Cc1cc(C)cc(OCC(=O)Nc2nc(-c3ccc(F)cc3)ns2)c1` gave an activation of 4.54%. `COc1cccc(NC(=O)C2CCN(c3cc(C)nc4c(-c5ccc(Cl)cc5)c(C)nn34)CC2)c1` gave an activation of -2.14%. For `O=C(Nc1nnc(S(=O)(=O)N2CCCCCC2)s1)c1cccc(Br)c1`, the activation was 115% (active). `COc1cccc(NC(=O)Nc2ccc3c(c2)N(C)C(=O)c2ccccc2S3)c1` gave an activation of 4.16%. `CCOc1ccc(C2CC(=O)c3c([nH]c(C(=O)OCc4ccccc4)c3C)C2)cc1` (stereo not given) showed an activation of 49.1%. For `Cc1cc2nc(-c3ccc(NC(=O)c4cc5ccccc5o4)cc3)oc2cc1C`, the activation was -3.47%. With `COc1ccc(-c2nc(CCNC(=O)c3ccc(Br)o3)cs2)cc1` the activation was 6.04%. For `COc1cccc(-c2cc(C(=O)Nc3ccc(C)cc3)[nH]n2)c1`, the activation was 64.6% (active). `O=c1c2ccccc2n(Cc2cccc(Cl)c2)c(=O)n1Cc1ccccc1` showed an activation of -10.4%. `CN1CC[C@H](c2c(O)cc(O)c3c(=O)cc(-c4ccccc4Cl)oc23)[C@H](O)C1` gave an activation of -16.5%. `Cc1ccc(-n2c(=O)c3cccnc3n2CC(=O)Nc2ccccc2C(F)(F)F)cc1C` showed an activation of -16.8%. In the case of `COc1ccccc1NC(=O)Cn1cnc2ccc(S(=O)(=O)N3CCC(C)CC3)cc2c1=O`, the activation is reported as 14.7%. For `CCOC(=O)C1CCCN(CC(=O)Nc2cc(C)c3c(=O)oc4ccccc4c3n2)C1` (stereo not given), the activation was -11.1%. With `Cc1ccccc1C(=O)Nc1nnc(S(=O)(=O)N(C)c2ccc(Cl)cc2)s1` the activation was 8.7%. `O=C(Nc1nnc(S(=O)(=O)N2CCOCC2)s1)c1cccc(Br)c1` was tested, and the activation was 93.4% (active). `CCCCNC(=O)c1cc(-c2ccc(Cl)c(Cl)c2)on1` gave an activation of 8.61%. `Cc1ccc(C)c(S(=O)(=O)n2nc(C)c(S(=O)(=O)N3CCC(C)CC3)c2C)c1` was tested, and the activation was -11.2%. Compound `CCn1cc(C(=O)OCC(=O)Nc2cc(C)cc(C)c2)c(=O)c2ccc(C)nc21` has an activation of 20.2%. With `CC(C)CC(=O)Nc1nnc(S(=O)(=O)N(C)c2ccc(Cl)cc2)s1` the activation was -5.88%. Compound `CCC(=O)N1CCc2cc(Br)cc(S(=O)(=O)CCC(=O)N3CCN(c4ccc(F)cc4)CC3)c21` has an activation of 1.23%. For `Cc1cc(F)ccc1NC1(c2ccccc2)C(=O)c2ccccc2C1=O`, the activation was -74.1%. With `CCCS(=O)(=O)N1CCC(n2c(C(F)(F)F)nc3cccnc32)CC1` the activation was -3.95%. For `Cc1ccc(Cl)cc1NC(=O)/C(C#N)=C\c1cn(Cc2ccc(F)cc2)c2ccccc12`, the activation was 7.85%. In the case of `Cc1cccc(NC(=O)C2CCCN2S(=O)(=O)c2cccc3nsnc23)c1C` (stereo not given), the activation is reported as 8.79%. Work on `CCc1cccc(CC)c1NC(=O)Cn1c(=O)c(-c2cc(C)ccc2NC(C)=O)nc2ccccc21` yielded an activation of -6.44%. `O=C(Nc1ccccc1Br)c1cc(CN2CCCC2)on1` was tested, and the activation was -9.24%. `COc1ccc(Cl)cc1NC(=O)NCC1CCN(Cc2ccccc2F)CC1` showed an activation of -10.4%. `CCOc1ccc(NC(=O)c2c(NC(=O)Cc3ccccc3)sc3c2CCC(C)C3)cc1` (stereo not given) showed an activation of -11.2%. `O=C(CSc1oc(-c2ccccc2)nc1S(=O)(=O)c1ccc(Br)cc1)NC1CCCCC1` showed an activation of -14.8%. In the case of `O=C(CCS(=O)(=O)c1ccc2c(c1)NC(=O)CO2)Nc1cccc(C(F)(F)F)c1`, the activation is reported as 13.3%. `CCc1cccc(NC(=O)c2cc(-c3ccccc3)n[nH]2)c1` gave an activation of -0.275%. `Cc1oc2ccc(O)c(CN3CCOCC3)c2c1C(=O)Nc1cccc(Cl)c1C` showed an activation of 18.4%. Work on `Cc1ccc(S(=O)(=O)N2CCCc3cc(NS(=O)(=O)c4cc(C)ccc4C)ccc32)cc1` yielded an activation of -16.6%. `COc1cccc(CNc2nccn(-c3ccc(OC)c(OC)c3)c2=O)c1` was tested, and the activation was -0.901%. With `COc1ccc(OCCCn2c(C3CC(=O)N(c4ccc(F)cc4)C3)nc3ccccc32)cc1` (stereo not given) the activation was 1.68%. Work on `Cc1cccc(NC(=O)Cn2nc(-c3ccc(Cl)cc3)c3ccccc3c2=O)c1` yielded an activation of -2.07%. `COc1ccc(-c2noc(CCC(=O)N(C)c3ccccc3C)n2)cc1` was tested, and the activation was 107% (active). In the case of `Cc1ccc(C(=O)Nc2ccccc2F)cc1S(=O)(=O)N1CCOCC1`, the activation is reported as 2.32%. `CCOCCCNC(=O)c1cn(CC)c2ccc(S(=O)(=O)N3CCc4ccccc4C3)cc2c1=O` was tested, and the activation was 3.07%. `CC1=C(c2ccc(C)cc2)S(=O)(=O)NC1=NCCCN1CCN(c2cc(C)ccc2C)CC1` was tested, and the activation was 84.3% (active). In the case of `CCCCn1cc(S(=O)(=O)c2ccc(OCC)cc2)c(=O)c2cc(OC)c(OC)cc21`, the activation is reported as -26%. With `CSc1ccc(CCNC(=O)c2cnn(-c3ccccc3)c2-n2cccc2)cc1` the activation was -2.99%. `CCC(=O)N1CCc2cc(S(=O)(=O)NC(Cc3ccccc3)C(=O)NCc3ccc(C)cc3)ccc21` (stereo not given) was tested, and the activation was -14.4%. `COc1ccc(NC(=O)CCc2nnc3n(CC(C)C)c(=O)c4ccccc4n23)cc1OC` showed an activation of 10.7%. For `COc1ccc(NC(=O)Cn2c(=O)n(Cc3ccc(C(=O)NCc4ccccc4Cl)cc3)c(=O)c3ccccc32)cc1`, the activation was -4.2%. With `COCCNC(=O)c1ccc2c(c1)N(Cc1cccc(Cl)c1)C(=O)c1ccccc1S2(=O)=O` the activation was -32.3%. `COc1ccc(NC(=O)CCCN2C(=O)CCn3nc(-c4cn(C)c5ccccc45)cc32)cc1OC` gave an activation of 17.2%. In the case of `Cc1cc(Nc2cccc(C(F)(F)F)c2)nc2ccc(NC(=O)c3ccc(=O)[nH]c3)cc12`, the activation is reported as 112% (active). With `CC(C)(C)OC(=O)N1CCC(c2c(C(=O)Nc3ccc4c(c3)OCO4)cnn2-c2ccccc2)CC1` the activation was 3.59%. With `Cc1cccc(OCCCC(=O)Nc2sc3c(c2C(N)=O)CCC(C)C3)c1` (stereo not given) the activation was 70.3% (active). Work on `COc1ccc2cc(-c3nc(Cl)c4c5c(sc4n3)CC(C)CC5)c(=O)oc2c1` (stereo not given) yielded an activation of -14.3%. For `CCOc1cccc(C(=O)Nc2nnc(S(=O)(=O)N(C)c3ccc(C)cc3)s2)c1`, the activation was 63.1% (active). With `Cc1cccc(-n2ncc(C(=O)N3CCc4ccccc4C3)c2C2CCN(C(=O)OC(C)(C)C)CC2)c1` the activation was -17.8%. Work on `CCC(C(=O)OCCN(CC)CC)c1ccccc1` (stereo not given) yielded an activation of 1.87%. For `CN1CCC[C@@H]1CCO[C@](C)(c1ccccc1)c1ccc(Cl)cc1`, the activation was 68.2% (active). With `CCCOC(=O)c1c(NC(=O)c2cc3nc(-c4ccc(OC)cc4)cc(C(F)(F)F)n3n2)sc2c1CCCC2` the activation was 16%. Work on `Cn1c(=O)sc2cc(NS(=O)(=O)c3ccc(C(C)(C)C)cc3)ccc21` yielded an activation of -13.3%. In the case of `CC1CCCCN1Cc1c(O)ccc2c(=O)c(-c3cccc(Cl)c3)c(C(F)(F)F)oc12` (stereo not given), the activation is reported as -11.7%. `Cc1cccc(NC(=O)CSc2ncc(-c3ccccc3)[nH]2)c1C` was tested, and the activation was 93% (active). `Cc1ccc(N(CC(=O)Nc2cc(C)cc(C)c2)S(=O)(=O)c2cccc3nonc23)cc1` showed an activation of -3.71%. `O=C(OCc1ccccc1)c1ccc(O)cc1` was tested, and the activation was 68.1% (active). Compound `Cc1ccccc1C(=O)NCc1nc(-c2ccc(Cl)cc2)no1` has an activation of -2.46%. `COc1cccc(C(=O)NC2(C(F)(F)F)C(=O)Nc3c2c(=O)[nH]c(=O)n3-c2ccc(C)cc2)c1` (stereo not given) was tested, and the activation was -5.74%. With `Cc1cc(F)ccc1NS(=O)(=O)c1ccc(-n2cccn2)cc1` the activation was 106% (active). `O=S(=O)(Nc1ccc2nc(-c3cccc(Cl)c3)oc2c1)c1ccccc1` was tested, and the activation was 93.4% (active). `Oc1c(C(c2ccc(F)cc2)N2CCN(Cc3ccccc3)CC2)sc2nc(-c3ccco3)nn12` (stereo not given) was tested, and the activation was 64.8% (active). With `CC(C)C(=O)Nc1nc2c(s1)CC(C(C)(C)C)CC2` (stereo not given) the activation was 63.2% (active). With `CCOc1ccc(-c2n[nH]c3c2C(c2ccccc2OC)N(c2ccc(Br)cc2)C3=O)cc1` (stereo not given) the activation was -5.97%. Compound `COC(=O)c1ccc(Cn2c(SCC(=O)N(C)c3ccccc3)nc3ccccc32)cc1` has an activation of -14.8%. `COc1ccc(NC(=O)CSc2nc3ccccc3[nH]2)cc1` showed an activation of -10%. `COc1cccc(NC(=O)CSc2cc(=O)n(C)c3ccc(Cl)cc23)c1` was tested, and the activation was 66.2% (active). With `O=C(CSc1ncc(CO)n1Cc1ccc(Cl)cc1)NCc1ccc(F)cc1` the activation was 39.5%.
